Values joined by “and” are separate entries in the source; they are usually repeats but may differ in a detail not shown here. Equal entries are not always repeated. Inconclusive results are not listed. Active and inactive are the calls of the source. Unless noted, calls come from the whole dose curve.
Key:
[1] = molecular target: Estrogen receptor (Homo sapiens) (UniProt P03372); assay: qHTS assay for small molecule agonists of estrogen receptor alpha signaling (AID 588514); note: nearly all actives have a fitted effect of over 70% in size; note: potency is the fitted concentration of half-maximal effect;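 for activation: 0% = vehicle only and 100% = reference agonist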
In short: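 Cells were plated at 5000/well, incubated 4 hrs at 37 C, dosed with compound titration series, incubated 18 hrs at 37 C, loaded with CCF4 dye for 2 hrs at RT, then fluorescence was read.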

[2] = molecular target: Bile acid receptor (Homo sapiens) (UniProt Q96RI1); assay: qHTS assay for small molecule antagonists of farnesoid X receptor signaling (AID 588526); note: potency is the fitted concentration of half-maximal effect
In short: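 Beta-lactamase reporter antagonist mode: HEK293T FXR-UAS-bla cells, titrated compound, CDCA stimulation, 16 h 37 C, CCF4 dye 2 h RT. Data normalized to CDCA 50 uM and DMSO; Hill-fit IC50.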

[3] = molecular target: Bile acid receptor (Homo sapiens) (UniProt Q96RI1); assay: qHTS assay for small molecule agonists of farnesoid X receptor signaling (AID 588527); details: HEK293T FXR-UAS-bla, beta-lactamase ratio, 16 h; activation: active compounds read high;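 note: series mostly up to about 77 µM; 0% = vehicle basal and 100% = reference agonist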
In short: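 FXR-UAS-bla HEK293T cells (10% dialyzed FBS) preincubated 5-7 h at 37 C, then compounds at up to 92 uM for 16 h at 37 C. CCF4 beta-lactamase read-out after 2 h RT. Normalized to chenodeoxycholic acid (100 uM) and DMSO; Hill fit gave EC50 and efficacy.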

[4] = molecular target: Glucocorticoid receptor (Homo sapiens) (UniProt P04150); assay: qHTS assay for small molecule agonists of glucocorticoid receptor signaling (AID 588532; active = well fitted curve in the direction sought with a large enough effect in the signal ratio, with a control signal flat; the % refers to the signal ratio;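 note: 100% = dexamethasone at 0.1 µM and 0% = DMSO only wells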); details: HeLa MMTV-bla, beta-lactamase ratio, agonist, 18 h; activation: active compounds read high, percent of dexamethasone control, DMSO zero
In short: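 Using MMTV-bla HeLa cells in medium with 1% stripped FBS and 25 mM HEPES, compounds were titrated and incubated overnight-length (18 h). Beta-lactamase cleavage of CCF4 was quantified by dual-emission fluorescence.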

[5] = qHTS assay for small molecule agonists of the antioxidant response element (ARE) signaling pathway (AID 651741; active = well fitted activation curve with a large enough effect in the signal ratio; the % refers to the signal ratio; note: potency is the fitted concentration of half-maximal effect; for activation: % of control where 0% means no effect)
In short: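 Quantitative HTS in HepG2 cells stably expressing an ARE-beta-lactamase reporter; 16 h compound exposure at 37 C, followed by 2 h room-temperature incubation with LiveBLAzer B/G FRET substrate and fluorescence measurement.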

[6] = qHTS assay for small molecule activators of the nuclear factor-kappa B (NF-kB) signaling pathway (AID 651749; active = well fitted activation curve with a large enough effect in the signal ratio; the % refers to the signal ratio; note: series mostly up to about 77 µM; % of control where 0% means no effect); details: NF-kB-bla ME-180 cells, beta-lactamase FRET ratio, 16 h; activation: active compounds read high
In short: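 Readout: beta-lactamase reporter driven by an NF-kB response element, detected fluorescently as loss of FRET. Cells were the ME-180 line, treated 16 hr at 37C with pin-transferred compound.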

[7] = qHTS assay for small molecule activators of the human pregnane X receptor (PXR) signaling pathway (AID 720659; call rule not given here; note: 0% is about no effect)
[8] = molecular target: Glucocorticoid receptor (Homo sapiens) (UniProt P04150); assay: qHTS assay for small molecule antagonists of glucocorticoid receptor signaling (AID 588533; active = well fitted inhibition curve with a large enough effect in the signal ratio, with a control signal flat, not every such curve was filed as active; the % refers to the signal ratio;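 note: cells stimulated with 2 nM dexamethasone as agonist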; note: potency is the fitted concentration of half-maximal effect)
In short: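 Antagonist-mode qHTS: compound titrations added to GRE-bla HeLa cells, then dexamethasone 2 nM final; 18 h, 37 C. CCF4 FRET fluorescence normalized to dexamethasone and DMSO; IC50 from Hill fit.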

[9] = molecular target: Thyroid hormone receptor beta (Homo sapiens) (UniProt P10828); assay: qHTS assay for small molecule antagonists of thyroid hormone receptor beta signaling (AID 588547; active = well fitted inhibition curve with a large enough effect in the signal ratio, with a control signal flat, not every such curve was filed as active; the % refers to the signal ratio;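 note: cells stimulated with 0.4 nM T3 agonist during compound exposure; series mostly up to about 77 µM; % is set by controls: 0 for no effect and ±100 for the full control effect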); details: TR-UAS-bla HEK293, beta-lactamase ratio, antagonist mode, 18 h
In short: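 Inhibition of T3-driven (0.4nM final) beta-lactamase reporter activity was measured over 0.59 nM to 92 uM compound after 18 h at 37 C. The cells were GripTite HEK293 TR-UAS-bla in charcoal/dextran-stripped serum, with CCF4 ratio read-out and IC50 from Hill fits.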

[10] = molecular target: Peroxisome proliferator-activated receptor delta (Homo sapiens) (UniProt Q03181); assay: qHTS assay for small molecule antagonists of peroxisome proliferator-activated receptor delta signaling (AID 588535; active = well fitted inhibition curve with a large enough effect in the signal ratio, with a control signal flat, not every such curve was filed as active; the % refers to the signal ratio)
In short: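 HEK293T PPAR-delta-UAS-bla cells, 4000/well, 2% charcoal/dextran FBS; 5 h 37 C; cpd titration; 18 h 37 C; CCF4 2 h RT; FI 460/530 nm; Hill fit → IC50, efficacy.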

[11] = molecular target: Androgen receptor (Homo sapiens) (UniProt P10275); assay: qHTS assay for small molecule agonists of androgen receptor signaling (AID 588515; active = well fitted curve in the direction sought with a large enough effect in the signal ratio, with a control signal flat; the % refers to the signal ratio; note: % is set by controls: 0 for no effect and ±100 for the full control effect); details: AR-UAS-bla HEK293, beta-lactamase ratio, agonist 16 h; active compounds read high
In short: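 EC50 and efficacy came from Hill fits of titrations (up to 92 uM) normalized to 30 nM R1881 as 100% and DMSO as 0%. Compound exposure was 16 h at 37 C on AR-UAS-bla HEK293 cells, with a 405/460/530 nm CCF4 fluorescence read.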

[12] = molecular target: Androgen receptor (Homo sapiens) (UniProt P10275); assay: qHTS assay for small molecule antagonists of androgen receptor signaling (AID 588516; active = well fitted curve in the direction sought with a large enough effect in the signal ratio, with a control signal flat, not every such curve was filed as active; the % refers to the signal ratio; note: % is set by controls: 0 for no effect and ±100 for the full control effect)
In short: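 HEK293 AR-UAS-bla cells, 10% dialyzed FBS medium; cpd titration + R1881 10 nM final, 16 h 37 C; CCF4 2 h RT; FRET ratio; IC50/efficacy via Hill fit.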

Sequence of Thyroid hormone receptor beta (Homo sapiens) (P10828 whole entry, looked up): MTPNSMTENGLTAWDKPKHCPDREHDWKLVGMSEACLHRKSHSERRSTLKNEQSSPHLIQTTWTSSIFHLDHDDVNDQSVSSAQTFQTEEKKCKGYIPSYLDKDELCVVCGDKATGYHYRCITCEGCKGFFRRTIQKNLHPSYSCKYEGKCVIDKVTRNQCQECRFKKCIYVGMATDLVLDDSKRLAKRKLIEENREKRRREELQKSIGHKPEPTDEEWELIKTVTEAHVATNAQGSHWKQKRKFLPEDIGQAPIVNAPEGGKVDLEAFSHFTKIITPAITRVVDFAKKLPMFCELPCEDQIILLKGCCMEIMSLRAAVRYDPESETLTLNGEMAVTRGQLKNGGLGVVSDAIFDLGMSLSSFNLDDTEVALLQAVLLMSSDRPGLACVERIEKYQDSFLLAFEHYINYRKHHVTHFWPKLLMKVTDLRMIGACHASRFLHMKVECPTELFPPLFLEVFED
Sequence of Androgen receptor (Homo sapiens) (P10275 whole entry, looked up): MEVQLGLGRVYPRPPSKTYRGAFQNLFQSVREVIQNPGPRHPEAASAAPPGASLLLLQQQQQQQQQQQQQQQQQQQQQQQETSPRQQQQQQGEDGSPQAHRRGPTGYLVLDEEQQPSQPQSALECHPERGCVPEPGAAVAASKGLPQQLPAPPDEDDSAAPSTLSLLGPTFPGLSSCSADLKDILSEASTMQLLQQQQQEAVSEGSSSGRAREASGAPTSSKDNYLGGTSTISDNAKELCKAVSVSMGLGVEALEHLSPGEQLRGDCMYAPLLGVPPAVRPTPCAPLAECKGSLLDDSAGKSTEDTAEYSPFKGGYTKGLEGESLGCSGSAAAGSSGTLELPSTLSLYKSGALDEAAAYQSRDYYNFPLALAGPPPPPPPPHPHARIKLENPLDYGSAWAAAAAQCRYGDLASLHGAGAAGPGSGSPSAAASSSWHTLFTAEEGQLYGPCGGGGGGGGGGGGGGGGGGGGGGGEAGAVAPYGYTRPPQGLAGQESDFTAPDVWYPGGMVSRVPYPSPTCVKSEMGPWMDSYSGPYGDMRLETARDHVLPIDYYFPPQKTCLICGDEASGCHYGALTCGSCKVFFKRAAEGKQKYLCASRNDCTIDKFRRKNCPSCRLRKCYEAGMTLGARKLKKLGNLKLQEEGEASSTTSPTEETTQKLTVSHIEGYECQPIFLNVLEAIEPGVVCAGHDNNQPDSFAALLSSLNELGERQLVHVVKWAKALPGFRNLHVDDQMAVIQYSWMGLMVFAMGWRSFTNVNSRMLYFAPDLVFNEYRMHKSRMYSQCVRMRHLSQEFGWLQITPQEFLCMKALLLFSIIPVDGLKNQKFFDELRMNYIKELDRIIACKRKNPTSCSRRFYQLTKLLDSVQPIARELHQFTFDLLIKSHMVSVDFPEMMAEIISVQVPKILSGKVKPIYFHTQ
Sequence of Glucocorticoid receptor (Homo sapiens) (P04150 whole entry, looked up): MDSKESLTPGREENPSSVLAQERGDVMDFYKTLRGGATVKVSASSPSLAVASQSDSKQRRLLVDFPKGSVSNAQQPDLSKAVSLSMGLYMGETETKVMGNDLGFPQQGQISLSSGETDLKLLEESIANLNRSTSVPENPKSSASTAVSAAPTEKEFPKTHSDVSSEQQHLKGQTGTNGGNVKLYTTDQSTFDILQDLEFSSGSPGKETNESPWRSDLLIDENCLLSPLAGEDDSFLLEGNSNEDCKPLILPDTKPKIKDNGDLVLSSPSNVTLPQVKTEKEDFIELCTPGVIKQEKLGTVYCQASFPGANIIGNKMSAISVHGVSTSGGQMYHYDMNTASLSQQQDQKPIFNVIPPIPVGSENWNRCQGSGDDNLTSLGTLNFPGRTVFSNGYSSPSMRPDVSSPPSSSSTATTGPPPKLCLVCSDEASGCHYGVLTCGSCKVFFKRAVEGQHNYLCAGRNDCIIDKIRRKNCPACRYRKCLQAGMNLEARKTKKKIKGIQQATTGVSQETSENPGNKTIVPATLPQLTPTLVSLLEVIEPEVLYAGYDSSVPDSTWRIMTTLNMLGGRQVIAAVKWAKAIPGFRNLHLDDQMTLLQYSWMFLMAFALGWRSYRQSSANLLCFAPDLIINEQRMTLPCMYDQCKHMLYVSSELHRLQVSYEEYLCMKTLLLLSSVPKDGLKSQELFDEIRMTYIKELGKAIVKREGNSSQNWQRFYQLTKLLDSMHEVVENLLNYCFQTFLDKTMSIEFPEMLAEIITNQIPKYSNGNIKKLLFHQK
Sequence of Bile acid receptor (Homo sapiens) (Q96RI1 whole entry, looked up): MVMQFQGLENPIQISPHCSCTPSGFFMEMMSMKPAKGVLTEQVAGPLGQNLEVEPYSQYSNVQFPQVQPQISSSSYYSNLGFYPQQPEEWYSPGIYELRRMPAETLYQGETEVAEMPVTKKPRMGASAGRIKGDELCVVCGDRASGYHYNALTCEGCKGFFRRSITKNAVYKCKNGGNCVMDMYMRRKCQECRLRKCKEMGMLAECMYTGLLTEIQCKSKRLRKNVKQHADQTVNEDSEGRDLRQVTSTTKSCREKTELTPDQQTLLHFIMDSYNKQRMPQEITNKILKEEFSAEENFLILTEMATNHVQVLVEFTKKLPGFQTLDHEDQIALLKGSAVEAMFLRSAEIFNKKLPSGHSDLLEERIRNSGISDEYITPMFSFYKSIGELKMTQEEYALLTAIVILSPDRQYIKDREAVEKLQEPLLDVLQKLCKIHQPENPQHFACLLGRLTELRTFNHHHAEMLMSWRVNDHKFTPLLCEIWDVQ
Sequence of Peroxisome proliferator-activated receptor delta (Homo sapiens) (Q03181 whole entry, looked up): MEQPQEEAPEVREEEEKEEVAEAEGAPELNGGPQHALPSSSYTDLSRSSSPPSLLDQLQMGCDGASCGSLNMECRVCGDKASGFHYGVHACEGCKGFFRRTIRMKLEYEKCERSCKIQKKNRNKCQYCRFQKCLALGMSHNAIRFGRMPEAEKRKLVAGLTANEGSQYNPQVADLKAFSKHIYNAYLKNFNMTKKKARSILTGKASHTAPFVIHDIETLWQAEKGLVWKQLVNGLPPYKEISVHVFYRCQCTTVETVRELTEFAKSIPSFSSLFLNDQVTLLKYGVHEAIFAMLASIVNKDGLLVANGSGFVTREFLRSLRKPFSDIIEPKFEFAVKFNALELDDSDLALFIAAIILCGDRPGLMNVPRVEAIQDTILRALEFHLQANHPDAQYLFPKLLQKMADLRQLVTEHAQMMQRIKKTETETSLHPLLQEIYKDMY
Sequence of Estrogen receptor (Homo sapiens) (P03372 whole entry, looked up): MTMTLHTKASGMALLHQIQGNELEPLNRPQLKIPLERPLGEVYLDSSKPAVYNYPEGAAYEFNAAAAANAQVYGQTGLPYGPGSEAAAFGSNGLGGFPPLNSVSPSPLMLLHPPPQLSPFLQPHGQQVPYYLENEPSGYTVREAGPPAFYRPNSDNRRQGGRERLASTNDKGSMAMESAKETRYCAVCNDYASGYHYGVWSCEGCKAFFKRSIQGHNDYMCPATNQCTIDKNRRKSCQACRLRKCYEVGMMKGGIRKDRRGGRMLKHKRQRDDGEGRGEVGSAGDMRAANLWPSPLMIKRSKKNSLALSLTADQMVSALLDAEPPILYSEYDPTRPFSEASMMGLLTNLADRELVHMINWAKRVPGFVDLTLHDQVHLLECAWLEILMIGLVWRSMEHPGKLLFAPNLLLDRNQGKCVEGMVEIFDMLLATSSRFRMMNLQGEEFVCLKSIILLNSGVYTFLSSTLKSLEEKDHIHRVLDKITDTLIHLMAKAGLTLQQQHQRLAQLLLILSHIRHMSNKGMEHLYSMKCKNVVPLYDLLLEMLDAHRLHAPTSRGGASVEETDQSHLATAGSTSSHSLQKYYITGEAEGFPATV

CCC[CH2][Sn]([CH2]CCC)([O]C(C)=O)[O]C(C)=O
inactive: activation [3] -0.854% | activation [4] -12.8% | activation [6] 0.746% | outcome [7]
active: Potency [1] 0.794 µM | Potency [2] 12.6 µM | Potency [5] 30.6 µM

CCOc1ccc(C(C)(C)COCc2cccc(Oc3ccccc3)c2)cc1
inactive: Potency [1] | activation [3] 4.53% | activation [4] -0.996% | Potency [8] | activity change % (negative = inhibition) [9] 2.33% | Potency [5]

CCC[CH2][Sn]([CH2]CCC)[CH2]CCC
inactive: Potency [1] | activation [4] -13.3%

CCCCC(CC)CO[N+](=O)[O-] (stereo not drawn)
inactive: Potency [1] | Potency [8] | outcome [7]

CN(C)P(=O)(N(C)C)N(C)C
inactive: Potency [1] | Potency [2] | activation [3] 3.22% | activity change % (negative = inhibition) [9] -0.373% | Potency [5] | outcome [7]

Cn1cc(-c2ccccc2)c(=O)c(-c2cccc(C(F)(F)F)c2)c1
inactive: Potency [1] | activation [4] -15.3% | Potency [8] | Potency [10] | activation [6] -0.874%

C=C(C)CN(CC)c1c([N+](=O)[O-])cc(C(F)(F)F)cc1[N+](=O)[O-]
inactive: Potency [1] | activation [4] 1.61% | Potency [10] | activation [6] -4.66%

O=C(NC(=O)c1c(F)cccc1F)Nc1ccc(OC(F)(F)C(F)OC(F)(F)F)c(Cl)c1 (stereo not drawn)
inactive: Potency [1] | activation [4] -15.7% | Potency [8] | activity change % (negative = inhibition) [9] 12.3% | activation [6] 1.61% | outcome [7]

COc1ccc(C(O)(c2cncnc2)C2CC2)cc1 (stereo not drawn)
inactive: Potency [1] | Potency [2] | activation [3] -0.99% | activation [4] -6.63% | activity change % (negative = inhibition) [9] -4.75% | Potency [5] | outcome [7]

COc1cc(Cl)c(OC)cc1Cl
inactive: Potency [1] | activation [4] -1.33% | Potency [8] | activity change % (negative = inhibition) [9] 4.96% | Potency [5] | activation [6] -1.99%

CC1CCCCC1NC(=O)Nc1ccccc1 (stereo not drawn)
active: Potency [5] 34.4 µM
inactive: Potency [1] | activation [3] 2% | activation [4] -3.51% | Potency [8] | Potency [10] | activation [6] -4.02%

O=C(O)c1nc(Cl)ccc1Cl
inactive: Potency [1] | activation [4] -4.22% and 6.64% | Potency [8] | activity change % (negative = inhibition) [9] -7.12% | outcome [7]

CCNC(=O)NC(=O)/C(C#N)=N/OC
inactive: Potency [1] | Potency [2] | activation [3] -0.507% | activation [4] 3.07% | Potency [10] | activity change % (negative = inhibition) [9] 5.55%
active: Potency [5] 61.1 µM

CC(C)(C)C(=O)[C@H](Oc1ccc(Cl)cc1)n1cncn1
inactive: Potency [1] | activation [4] -0.211% | Potency [8]

CCCN(CC)CC1COC2(CCC(C(C)(C)C)CC2)O1 (stereo not drawn)
inactive: Potency [1] | activation [4] 11.4% | Potency [8] | Potency [10] | Potency [5] | activation [6] -1.56% | outcome [7]

CCN(CC)c1nc(C)cc(OP(=S)(OC)OC)n1
inactive: Potency [1] | activation [4] 19.3% | Potency [8] | Potency [10] | activity change % (negative = inhibition) [9] -11.6% | activation [6] 0.586% | outcome [7]

CCOP(OCC)OCC
inactive: Potency [1] | Potency [2] | activation [3] -1.35% | activity change % (negative = inhibition) [9] 9.21% | activation [6] -0.0576% | outcome [7]

COP(=O)(OC)Oc1ccc([N+](=O)[O-])cc1
inactive: Potency [1] | activation [3] 5.22% | Potency [5] | outcome [7]

CCCCC(CC)COC(=O)Cl (stereo not drawn)
inactive: Potency [1] | Potency [2] | activation [3] 1.19% | Potency [8] | Potency [5] | activation [6] -0.442% | outcome [7]

Oc1ccc(C2(c3ccc(O)cc3)c3ccccc3-c3ccccc32)cc1
active: Potency [2] 28.2 µM | Potency [8] 44.7 µM
inactive: Potency [1]

Brc1c(Br)c(Br)c(Br)c(Br)c1Br
inactive: Potency [1] | activation [4] -0.0722% | Potency [8] | Potency [10] | outcome [7]

COP(=S)(OC)Oc1ccc([N+](=O)[O-])c(C)c1
inactive: Potency [2] | activation [3] 2.17% | activation [4] -13.6% | Potency [8] | activity change % (negative = inhibition) [9] 7.88%

Clc1ccccc1-c1nnc(-c2ccccc2Cl)nn1
inactive: Potency [1] | Potency [10]

COCC(=O)N(c1c(C)cccc1C)[C@H](C)C(=O)OC
inactive: Potency [2] | activation [3] 0.109% | Potency [5]

CCOP(=S)(NC(C)C)Oc1ccccc1C(=O)OC(C)C (stereo not drawn)
inactive: activation [3] 8.84% | activation [4] -0.106% | Potency [8] | activity change % (negative = inhibition) [9] 1.38% | Potency [5]

C=CC(=O)NCO
inactive: activation [11] -1.79% and 14.2% | Potency [12] | Potency [2] | activation [3] 0.901% and -4.9% | activation [4] -0.576% and 6.11% | Potency [8] | Potency [10] | activity change % (negative = inhibition) [9] 0.0569% | activation [6] 0.439% and -0.866% | outcome [7]
active: Potency [5] 501 µM

COc1nc(C)nc(NC(=O)NS(=O)(=O)c2ccccc2Cl)n1
inactive: Potency [1] | Potency [8] | Potency [5] | outcome [7]

O=P(OCC(Br)CBr)(OCC(Br)CBr)OCC(Br)CBr (stereo not drawn)
active: Potency [5] 15.4 µM
inactive: activation [11] -12.7% | activation [3] 0.554% | Potency [10] | activity change % (negative = inhibition) [9] -25.3%

Reference: PubChem BioAssay (NCATS)
